In the assay the target is Mitogen-activated protein kinase 3 (Homo sapiens) (UniProt P27361). Briefly: ERK1 kinase inhibitors, dose response, selectivity assay for Dyrk1A inhibitor NFAT project, biochemical, ADP-Glo luminescence, cherry pick, set 2 (AID 602295). (In ADP-Glo the light output rises with the ADP produced.)

Active and inactive are the calls of the source.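 The calls were made as follows: active = every separate test run called active, meaning the signal drops and a potency is fitted within twice the top valid dose; inconclusive = runs disagree, poor fit, or flat partial inhibition; inactive = all runs inactive, flat, opposite direction or too weak.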

Chain of Mitogen-activated protein kinase 3 (Homo sapiens) (P27361 whole entry, looked up): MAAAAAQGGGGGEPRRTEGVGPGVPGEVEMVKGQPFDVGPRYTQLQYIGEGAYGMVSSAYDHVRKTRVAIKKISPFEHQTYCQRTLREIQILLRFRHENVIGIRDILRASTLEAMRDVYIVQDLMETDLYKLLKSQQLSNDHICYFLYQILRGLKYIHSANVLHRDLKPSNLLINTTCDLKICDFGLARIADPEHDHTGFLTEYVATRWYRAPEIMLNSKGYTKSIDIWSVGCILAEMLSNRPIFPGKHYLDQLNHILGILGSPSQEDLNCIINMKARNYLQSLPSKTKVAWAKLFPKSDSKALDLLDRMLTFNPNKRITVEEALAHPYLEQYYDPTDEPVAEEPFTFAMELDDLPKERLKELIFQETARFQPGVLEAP

For `COc1ccc2c(c1)[nH]c1c(C)nccc12`, the call was inactive.
